# From the supplement of paper PMC4466140
# Columns and labels:
# Assay in all cases: SPOT peptide array binding signal intensity (averaged, normalized) (arbitrary units (background-subtracted, floor 0; scale differs between SH3 domains)); higher = stronger binding of the SH3 domain to the peptide
# [1] = target: AgAbp1
# How it was run: (§1)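 Peptides were synthetic 15-mers on cellulose membranes, with every cysteine replaced by serine. They were incubated overnight at 4°C with GST-SH3 domains from four yeast species at 10 μg/ml in TBS-based blocking buffer. Binding signal, the replicate-averaged normalized and background-subtracted spot intensity, is in arbitrary units that differ between domains.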
# [2] = target: AgBbc1
# How it was run: as §1
# [3] = target: AgBem1-D1
# How it was run: as §1
# [4] = target: AgBzz1-D1
# How it was run: as §1
# [5] = target: AgBzz1-D2
# How it was run: as §1
# [6] = target: AgCyk3
# How it was run: as §1
# [7] = target: AgFus1
# How it was run: as §1
# [8] = target: AgHof1
# How it was run: as §1
# [9] = target: AgHse1
# How it was run: as §1
# [10] = target: AgLsb1
# How it was run: as §1
# [11] = target: AgLsb4
# How it was run: as §1
# [12] = target: AgMyo5
# How it was run: as §1
# [13] = target: AgNbp2
# How it was run: as §1
# [14] = target: AgRvs167
# How it was run: as §1
# [15] = target: AgSho1
# How it was run: as §1
# [16] = target: AgSla1-D1-D2
# How it was run: as §1
# [17] = target: AgSla1-D3
# How it was run: as §1
# [18] = target: CaAbp1-D1
# How it was run: as §1
# [19] = target: CaAbp1-D2
# How it was run: as §1
# [20] = target: CaBbc1
# How it was run: as §1
# [21] = target: CaBem1-D1
# How it was run: as §1
# [22] = target: CaBzz1-D1
# How it was run: as §1
# [23] = target: CaBzz1-D2
# How it was run: as §1
# [24] = target: CaCyk3
# How it was run: as §1
# [25] = target: CaFus1
# How it was run: as §1
# [26] = target: CaHof1
# How it was run: as §1
# [27] = target: CaHse1
# How it was run: as §1
# [28] = target: CaLsb1
# How it was run: as §1
# [29] = target: CaLsb4
# How it was run: as §1
# [30] = target: CaMyo5
# How it was run: as §1
# [31] = target: CaNbp2
# How it was run: as §1
# [32] = target: CaRvs167
# How it was run: as §1
# [33] = target: CaRvs167-3
# How it was run: as §1
# [34] = target: CaSho1
# How it was run: as §1
# [35] = target: CaSla1-D1-D2
# How it was run: as §1
# [36] = target: CaSla1-D3
# How it was run: as §1
# [37] = target: ScAbp1
# How it was run: as §1
binder,measurement,setting,value
LPMNIQPDLPPRKIM,SPOT peptide array binding signal intensity,[1],11.5
same,SPOT peptide array binding signal intensity,[2],73.8
same,SPOT peptide array binding signal intensity,[3],263
same,SPOT peptide array binding signal intensity,[4],≤ 0
same,SPOT peptide array binding signal intensity,[5],5
same,SPOT peptide array binding signal intensity,[6],6
same,SPOT peptide array binding signal intensity,[7],301
same,SPOT peptide array binding signal intensity,[8],109
same,SPOT peptide array binding signal intensity,[9],139
same,SPOT peptide array binding signal intensity,[10],904
same,SPOT peptide array binding signal intensity,[11],3030
same,SPOT peptide array binding signal intensity,[12],≤ 0
same,SPOT peptide array binding signal intensity,[13],152
same,SPOT peptide array binding signal intensity,[14],525
same,SPOT peptide array binding signal intensity,[15],218
same,SPOT peptide array binding signal intensity,[16],≤ 0
same,SPOT peptide array binding signal intensity,[17],2.5
same,SPOT peptide array binding signal intensity,[18],63.5
same,SPOT peptide array binding signal intensity,[19],59.5
same,SPOT peptide array binding signal intensity,[20],423
same,SPOT peptide array binding signal intensity,[21],42
same,SPOT peptide array binding signal intensity,[22],290
same,SPOT peptide array binding signal intensity,[23],98.2
same,SPOT peptide array binding signal intensity,[24],15
same,SPOT peptide array binding signal intensity,[25],1460
same,SPOT peptide array binding signal intensity,[26],≤ 0
same,SPOT peptide array binding signal intensity,[27],224
same,SPOT peptide array binding signal intensity,[28],16.2
same,SPOT peptide array binding signal intensity,[29],7000
same,SPOT peptide array binding signal intensity,[30],60
same,SPOT peptide array binding signal intensity,[31],410
same,SPOT peptide array binding signal intensity,[32],1050
same,SPOT peptide array binding signal intensity,[33],0.5
same,SPOT peptide array binding signal intensity,[34],799
same,SPOT peptide array binding signal intensity,[35],409
same,SPOT peptide array binding signal intensity,[36],242
same,SPOT peptide array binding signal intensity,[37],16
